Measurements published in the supplement of paper PMC8975748.
Structures can show the parent of a compound that is named as a salt.

The compounds below were run on Saccharomyces cerevisiae BY4741 SeMeCo community (assay: z-score of subpopulation abundance vs DMSO median, subpopulation auxotrophic for LU; higher = larger share of this subpopulation than in DMSO controls). Settings: 10 µM; 24 h; SM minimal medium; subpopulation (auxotrophy): LU.
Procedure, shortened: (§1)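 A Saccharomyces cerevisiae BY4741 community carried four plasmids, each restoring one auxotrophy and encoding a distinct fluorescent protein. It was pre-grown overnight to OD600 1.0, diluted to 0.3, and 70 µl was added to 384-well plates acoustically predosed with library drugs (10 µM final), then grown 24 h in minimal SM medium. Cells were paraformaldehyde-fixed and imaged by automated confocal microscopy, with single-auxotroph fluorescent strains setting thresholds and autofluorescence correction. Each subpopulation's abundance was scored as a z-score against the vehicle-well median.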

Structure (SMILES) | z-score of subpopulation abundance
OCc1ccccc1O[C@@H]1O[C@H](CO)[C@@H](O)[C@H](O)[C@H]1O [Salicin] | -0.12
CCCCCOc1ccc(-c2ccc(-c3ccc(C(=O)N[C@H]4C[C@@H](O)[C@@H](O)NC(=O)[C@@H]5[C@@H](O)[C@@H](C)CN5C(=O)[C@H]([C@@H](C)O)NC(=O)[C@H]([C@H](O)[C@@H](O)c5ccc(O)cc5)NC(=O)[C@@H]5C[C@@H](O)CN5C(=O)[C@H]([C@@H](C)O)NC4=O)cc3)cc2)cc1 | 5.21
C[C@H](NCc1ccc(OCc2cccc(F)c2)cc1)C(N)=O [Safinamide] | 0.99
C[N+]1(C)[C@@H]2C[C@@H](OC(=O)C(O)(c3cccs3)c3cccs3)C[C@H]1[C@@H]1O[C@@H]12 [Tiotropium Bromide hydrate] | -0.81
CN(C)CCc1c[nH]c2ccc(CS(=O)(=O)N3CCCC3)cc12 [Almotriptan Malate] | 0.07
CCC(=O)NS(=O)(=O)c1ccc(-c2c(-c3ccccc3)noc2C)cc1 [Parecoxib Sodium] | 0.31
Cc1cccc(C)c1NC(=O)C1CCCCN1C (stereo unspecified) [Mepivacaine] | -0.35
CC1=C(CC(=O)O)c2cc(F)ccc2/C1=C\c1ccc([S+](C)[O-])cc1 (stereo unspecified) [Sulindac] | -0.59
NC(=O)N1c2ccccc2C=Cc2ccccc21 [Carbamazepine] | -0.08
CC(=O)OCC(CCn1cnc2cnc(N)nc21)COC(C)=O [Famciclovir] | -0.41
C[C@@H]1CC(=O)NN=C1c1ccc(NN=C(C#N)C#N)cc1 [Levosimendan] | 0.42
N[C@@H](CCC(=O)O)C(=O)O [(S)-Glutamic acid] | -0.36
c1cnc2cc3c(cc2n1)[C@@H]1CNC[C@H]3C1 [Varenicline Tartrate] | -0.66
NC[C@@H]1O[C@H](O[C@H]2[C@@H](O)[C@H](O[C@@H]3[C@@H](O)[C@H](N)C[C@H](N)[C@H]3O[C@H]3O[C@H](CN)[C@@H](O)[C@H](O)[C@H]3N)O[C@@H]2CO)[C@H](N)[C@@H](O)[C@@H]1O [Neomycin sulfate] | 0.11
C#CCC(Cc1cnc2nc(N)nc(N)c2n1)c1ccc(C(=O)N[C@@H](CCC(=O)O)C(=O)O)cc1 (stereo partly specified) [Pralatrexate] | -3.34
N#CC(c1ccc(Cl)cc1)c1c(Cl)cc(-n2ncc(=O)[nH]c2=O)cc1Cl (stereo unspecified) [Diclazuril] | -0.92
CC1(C)[C@H](C(=O)O)N2C(=O)C[C@H]2S1(=O)=O [Sulbactam sodium] | 0.63
CC/C(=C(\c1ccccc1)c1ccc(OCCN(C)C)cc1)c1ccccc1 [Tamoxifen] | 0.89
CCC(C)(Oc1ccc(C2(c3ccc(OC(C)(CC)C(=O)O)cc3)CCCCC2)cc1)C(=O)O (stereo unspecified) [Clinofibrate] | -0.18
O=C1CCc2ccc(OCCCCN3CCN(c4cccc(Cl)c4Cl)CC3)cc2N1 [Aripiprazole] | 0.61
O=C(O)C[C@H](O)C[C@H](O)/C=C/c1c(C2CC2)nc2ccccc2c1-c1ccc(F)cc1 [Pitavastatin Calcium] | 1.45
CN(C)CCN1C(=O)c2cccc3cc(N)cc(c23)C1=O [Amonafide] | -0.78
c1ccc(-c2ccc(C(c3ccccc3)n3ccnc3)cc2)cc1 (stereo unspecified) [Bifonazole] | -0.8
CO/N=C(\C(=O)N[C@@H]1C(=O)N2C(C(=O)O)=C(Cn3ccc(=N)n3CCO)CS[C@H]12)c1csc(N)n1 [Cefoselis Sulfate] | -0.98

The compounds below were run on Saccharomyces cerevisiae BY4741 SeMeCo community (assay: z-score of subpopulation abundance vs DMSO median, subpopulation auxotrophic for LM; higher = larger share of this subpopulation than in DMSO controls). Settings: 10 µM; 24 h; SM minimal medium; subpopulation (auxotrophy): LM.
Procedure, shortened: as §1

Structure (SMILES) | z-score of subpopulation abundance
C#CCN[C@@H]1CCc2ccccc21 [Rasagiline Mesylate] | 0.42
OCc1ccccc1O[C@@H]1O[C@H](CO)[C@@H](O)[C@H](O)[C@H]1O [Salicin] | 0.72
CCCCCOc1ccc(-c2ccc(-c3ccc(C(=O)N[C@H]4C[C@@H](O)[C@@H](O)NC(=O)[C@@H]5[C@@H](O)[C@@H](C)CN5C(=O)[C@H]([C@@H](C)O)NC(=O)[C@H]([C@H](O)[C@@H](O)c5ccc(O)cc5)NC(=O)[C@@H]5C[C@@H](O)CN5C(=O)[C@H]([C@@H](C)O)NC4=O)cc3)cc2)cc1 | 1.2
COc1cc2c(cc1OC)[C@@H]1Cc3ccc(OC)c(OC)c3CN1CC2 [Rotundine] | -0.15
C[C@H](NCc1ccc(OCc2cccc(F)c2)cc1)C(N)=O [Safinamide] | 0.37
CC1(C)S[C@@H]2[C@H](NC(=O)COc3ccccc3)C(=O)N2[C@H]1C(=O)O [Penicillin V potassium salt] | 0.22
CC[C@H]1OC(=O)C[C@@H](O)[C@H](C)[C@@H](O[C@@H]2O[C@H](C)[C@@H](O[C@H]3C[C@@](C)(O)[C@@H](O)[C@H](C)O3)[C@H](N(C)C)[C@H]2O)[C@@H](CC=O)C[C@@H](C)C(=O)/C=C/C(C)=C/[C@@H]1CO[C@@H]1O[C@H](C)[C@@H](O)[C@@H](OC)[C@H]1OC [Tylosin] | 1.45
C[N+]1(C)[C@@H]2C[C@@H](OC(=O)C(O)(c3cccs3)c3cccs3)C[C@H]1[C@@H]1O[C@@H]12 [Tiotropium Bromide hydrate] | -0.42
CN(C)CCc1c[nH]c2ccc(CS(=O)(=O)N3CCCC3)cc12 [Almotriptan Malate] | -0.71
CCC(=O)NS(=O)(=O)c1ccc(-c2c(-c3ccccc3)noc2C)cc1 [Parecoxib Sodium] | 1
CCN(CC)CCOCCOC(=O)C1(c2ccccc2)CCCC1 [Pentoxyverine Citrate] | -0.24
Cc1cccc(C)c1NC(=O)C1CCCCN1C (stereo unspecified) [Mepivacaine] | 0.4
CC1=C(CC(=O)O)c2cc(F)ccc2/C1=C\c1ccc([S+](C)[O-])cc1 (stereo unspecified) [Sulindac] | 1.7
C#C[C@]1(O)CC[C@H]2[C@@H]3CCC4=CCCC[C@@H]4[C@H]3CC[C@@]21C [Lynestrenol] | -0.94
NC(=O)N1c2ccccc2C=Cc2ccccc21 [Carbamazepine] | 0.14
CC(=O)OCC(CCn1cnc2cnc(N)nc21)COC(C)=O [Famciclovir] | -0.17
C[C@@H]1CC(=O)NN=C1c1ccc(NN=C(C#N)C#N)cc1 [Levosimendan] | -0.47
N[C@@H](CCC(=O)O)C(=O)O [(S)-Glutamic acid] | 0.15
c1cnc2cc3c(cc2n1)[C@@H]1CNC[C@H]3C1 [Varenicline Tartrate] | 0.09

Structure (SMILES) | z-score of subpopulation abundance
NC[C@@H]1O[C@H](O[C@H]2[C@@H](O)[C@H](O[C@@H]3[C@@H](O)[C@H](N)C[C@H](N)[C@H]3O[C@H]3O[C@H](CN)[C@@H](O)[C@H](O)[C@H]3N)O[C@@H]2CO)[C@H](N)[C@@H](O)[C@@H]1O [Neomycin sulfate] | -0.12
C#CCC(Cc1cnc2nc(N)nc(N)c2n1)c1ccc(C(=O)N[C@@H](CCC(=O)O)C(=O)O)cc1 (stereo partly specified) [Pralatrexate] | 3.24
CCCCCCCCCCCCCCCC[N+](C)(C)C [Cetrimonium Bromide (CTAB)] | 3.5
C#C[C@]1(O)CC[C@H]2[C@@H]3CCC4=CCCC[C@@H]4[C@H]3C(=C)C[C@@]21CC [Desogestrel] | -0.94
C=CC[N+]1([C@H]2C[C@H]3[C@@H]4CC[C@H]5C[C@H](O)[C@@H](N6CCOCC6)C[C@]5(C)[C@H]4CC[C@]3(C)[C@H]2OC(C)=O)CCCC1 [Rocuronium Bromide] | -0.17
N#CC(c1ccc(Cl)cc1)c1c(Cl)cc(-n2ncc(=O)[nH]c2=O)cc1Cl (stereo unspecified) [Diclazuril] | -0.81
COCCCN1CCC(NC(=O)c2cc(Cl)c(N)c3c2OCC3)CC1 [Prucalopride] | -0.04
CN(C/C=C/C#CC(C)(C)C)Cc1cccc2ccccc12 [Terbinafine HCl] | -0.74
CC1(C)[C@H](C(=O)O)N2C(=O)C[C@H]2S1(=O)=O [Sulbactam sodium] | -0.08
CC/C(=C(\c1ccccc1)c1ccc(OCCN(C)C)cc1)c1ccccc1 [Tamoxifen] | 1.82
COC(=O)C1=C(C)NC(C)=C(C(=O)OCCN2CCN(C(c3ccccc3)c3ccccc3)CC2)C1c1cccc([N+](=O)[O-])c1 (stereo unspecified) [Manidipine 2HCl] | 2.4
O=C1CCc2ccc(OCCCCN3CCN(c4cccc(Cl)c4Cl)CC3)cc2N1 [Aripiprazole] | 1.05
CCC(=O)Oc1ccc2c(c1)CCC1C2CCC2(C)C(OC(=O)CC)CCC12 (stereo not drawn) [Estradiol dipropionate(17-Beta-Estradiol-3,17-Dipropionate)] | -0.31
CN(C)CCN1C(=O)c2cccc3cc(N)cc(c23)C1=O [Amonafide] | 1.08
c1ccc(-c2ccc(C(c3ccccc3)n3ccnc3)cc2)cc1 (stereo unspecified) [Bifonazole] | 0.64
CO/N=C(\C(=O)N[C@@H]1C(=O)N2C(C(=O)O)=C(Cn3ccc(=N)n3CCO)CS[C@H]12)c1csc(N)n1 [Cefoselis Sulfate] | -0.08
OC(CCN1CCCCC1)(c1ccccc1)C1CCCCC1 (stereo unspecified) [Trihexyphenidyl hydrochloride] | -0.29
C[C@H](NCc1ccc(OCc2cccc(F)c2)cc1)C(N)=O [Safinamide Mesylate] | 0.94
